Experimental data from PubChem BioAssay.
Calls of active or inactive are those of the source. Unless noted, no rule for the calls is given here.

Tests used:
[1] = HepG2 liver cancer cell viability effects, profiling panel, resazurin fluorescence, 24 h, PK04 Diversity Set (AID 1172); conditions: higher = more signal
[2] = basal S. cerevisiae growth modulation, no modifier, primary screen, OD600, strain BY4716, 24 h, basal condition (AID 1173); conditions: OD600, 24 h, higher = more signal, called active from +8 up or from −8 down
[3] = MM1S myeloma cell viability, profiling panel, resazurin fluorescence, basal, 24 h, PK04 Diversity Set (AID 1174); conditions: higher = more signal, called active from +8 up or from −8 down;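 also: MM1S multiple myeloma cell line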
[4] = target: Dihydroorotate dehydrogenase (quinone), mitochondrial (Plasmodium falciparum (isolate 3D7)) (UniProt Q08210); assay: PfDHODH enzyme inhibitors, primary screen, biochemical, C-terminal His tag, absorbance 600 nm (AID 1175); conditions: DCIP absorbance 600 nm, higher = more signal, called active from +8 up or from −8 down;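 also: recombinant parasite enzyme with a five histidine tag at its C terminus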
[5] = P. aeruginosa biofilm formation inhibitors, primary screen, strain PAO1, LB-PBS medium, absorbance 600 nm (AID 1176); conditions: P. aeruginosa PAO1 growth/biofilm, A600, 12 h; higher = more signal
[6] = S. cerevisiae RM11-1a growth modifiers, primary screen, strain RM11-1a, OD600, basal, 24 h (AID 1177); conditions: OD600, 24 h, higher = more signal, called active from +8 up or from −8 down;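 also: cultures grown under basal conditions with no added stressor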
[7] = E. coli acrAB mutant growth effects, primary screen, E. coli filamentation inducers, strain DRC39, OD650, 24 h (AID 1178); conditions: higher = more signal, called active from +8 up or from −8 down;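 also: growth measured as culture turbidity by optical density at 650 nm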
[8] = E. coli acrAB mutant growth effects, primary screen, E. coli filamentation inducers, strain DRC39, OD650, 48 h (AID 1179);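 also: screen aims at cell division blockers that make cells filament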; conditions: E. coli DRC39 delta-acrAB growth, higher = more signal, called active from +8 up or from −8 down
[9] = RPMI8226 myeloma cell viability, profiling panel, resazurin fluorescence, basal, 24 h, PK04 Diversity Set (AID 1180); conditions: higher = more signal;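 also: RPMI8826 multiple myeloma cell line at 5000 cells per well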
[10] = target: E3 ubiquitin-protein ligase XIAP (Homo sapiens) (UniProt P98170); assay: XIAP binders, primary screen, biophysical, small-molecule microarray, fluorescence 635 nm (AID 1181); conditions: small-molecule microarray binding, higher = more signal;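 also: score merges 667 nm emission and signal to noise over triplicate slides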
[11] = tested on: XIP peptide (Xip251-270) binding; assay: small-molecule binders of XIP peptide, primary screen, biochemical, small-molecule microarray, fluorescence 635/667 nm, 0.1 µg/mL protein (AID 1182); conditions: fluorescent protein binding, 635 nm, higher = more signal, called active from +8 up or from −8 down
XIP peptide (Xip251-270) = assay: small-molecule binders of XIP peptide, primary screen, biochemical, small-molecule microarray, fluorescence 635/667 nm, 0.5 µg/mL protein (AID 1183); conditions: small-molecule microarray binding, fluorescence 635 nm; higher = more signal
[12] = Plasmodium falciparum growth inhibition, primary screen, strain 3D7, DAPI fluorescence, 100 nL (AID 1184);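 also: parasites grown inside human red blood cells in medium with human serum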; conditions: P. falciparum 3D7 growth, 3 d, higher = more signal
[13] = target: Homeobox protein Hox-A13 (Mus musculus) (UniProt Q62424); assay: inhibitors of HoxA13-DNA binding, primary screen, biochemical, fluorescence polarization, labeled oligonucleotide (AID 1185); conditions: 15 min, higher = more signal, called active from +8 up or from −8 down
[14] = inhibitors of hydroxyurea-induced Chk1 phosphorylation, primary screen, imaging, HeLa, phospho-Chk1 antibody, percent positive cells (AID 1186); conditions: hydroxyurea-induced phospho-Chk1 immunofluorescence imaging, higher = more signal
[15] = inhibitors of hydroxyurea-induced Chk1 phosphorylation, primary screen, imaging, HeLa, phospho-Chk1 nuclear intensity (AID 1187); conditions: hydroxyurea-induced phospho-Chk1 immunofluorescence imaging, higher = more signal

Sequence of Dihydroorotate dehydrogenase (quinone), mitochondrial (Plasmodium falciparum (isolate 3D7)) (Q08210 whole entry, looked up): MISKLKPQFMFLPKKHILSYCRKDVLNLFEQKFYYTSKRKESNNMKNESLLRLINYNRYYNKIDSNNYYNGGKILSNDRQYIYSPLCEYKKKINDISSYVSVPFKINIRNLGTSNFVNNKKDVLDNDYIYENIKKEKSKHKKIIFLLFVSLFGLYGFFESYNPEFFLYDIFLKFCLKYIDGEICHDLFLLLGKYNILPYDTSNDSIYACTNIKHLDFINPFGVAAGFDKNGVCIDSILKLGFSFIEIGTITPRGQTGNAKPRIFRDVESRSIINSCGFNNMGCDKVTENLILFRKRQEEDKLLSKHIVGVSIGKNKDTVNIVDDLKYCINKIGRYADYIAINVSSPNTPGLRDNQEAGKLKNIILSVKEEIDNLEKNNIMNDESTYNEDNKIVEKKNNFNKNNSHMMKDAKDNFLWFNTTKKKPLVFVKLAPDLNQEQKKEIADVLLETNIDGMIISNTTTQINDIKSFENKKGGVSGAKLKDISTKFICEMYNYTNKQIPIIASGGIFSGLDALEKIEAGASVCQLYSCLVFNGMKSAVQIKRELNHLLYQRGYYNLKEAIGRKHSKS
Sequence of Homeobox protein Hox-A13 (Mus musculus) (Q62424 whole entry, looked up): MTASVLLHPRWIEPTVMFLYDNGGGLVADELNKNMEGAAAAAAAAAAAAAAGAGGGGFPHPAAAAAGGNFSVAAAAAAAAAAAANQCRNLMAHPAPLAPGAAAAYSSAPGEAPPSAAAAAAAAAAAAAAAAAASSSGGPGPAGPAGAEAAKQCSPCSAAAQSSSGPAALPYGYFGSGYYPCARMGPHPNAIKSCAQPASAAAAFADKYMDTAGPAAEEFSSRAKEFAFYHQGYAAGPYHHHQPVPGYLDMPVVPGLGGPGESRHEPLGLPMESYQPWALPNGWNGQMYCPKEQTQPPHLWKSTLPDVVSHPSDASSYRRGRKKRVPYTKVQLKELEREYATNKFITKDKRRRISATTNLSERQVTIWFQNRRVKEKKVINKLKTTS
Sequence of E3 ubiquitin-protein ligase XIAP (Homo sapiens) (P98170 whole entry, looked up): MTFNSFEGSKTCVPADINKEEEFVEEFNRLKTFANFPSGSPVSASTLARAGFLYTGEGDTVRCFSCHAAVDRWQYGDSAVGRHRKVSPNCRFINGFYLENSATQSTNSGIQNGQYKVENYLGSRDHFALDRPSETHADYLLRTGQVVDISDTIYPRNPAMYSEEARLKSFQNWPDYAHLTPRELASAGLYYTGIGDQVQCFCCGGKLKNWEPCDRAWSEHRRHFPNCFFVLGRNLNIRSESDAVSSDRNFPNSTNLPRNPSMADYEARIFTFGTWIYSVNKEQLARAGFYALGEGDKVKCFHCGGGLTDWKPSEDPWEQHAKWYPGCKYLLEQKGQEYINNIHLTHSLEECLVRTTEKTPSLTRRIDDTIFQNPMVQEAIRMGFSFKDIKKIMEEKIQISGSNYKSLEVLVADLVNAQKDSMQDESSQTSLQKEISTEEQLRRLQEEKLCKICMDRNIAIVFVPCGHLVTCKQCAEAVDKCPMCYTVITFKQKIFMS

SMILES	z-score [1]	z-score [2]	z-score [3]	composite z-score [4]	z-score [5]	z-score [6]	z-score [7]	z-score [8]	z-score [9]	composite z-score [10]	composite z-score [11]	composite z-score (XIP peptide (Xip251-270))	z-score [12]	z-score [13]	z-score [14]	z-score [15]
O=C(O)[C@@H]1[C@@H]2C(=O)N(c3ccccc3)C(=O)[C@@H]2C[C@@H]1Sc1ccccc1	-0.303	0.308 (inactive)	-0.832 (inactive)	1.2 (inactive)	0.546 (inactive)	1.48 (inactive)	-0.719 (inactive)	-1.3 (inactive)	-1.09	-0.0907	-0.213 (inactive)	0.463	0.0183	-2.65 (inactive)	0.701 (inactive)	-0.162 (inactive)
CCCC=C(CCC)[C@@H](NS(=O)(=O)c1ccc(C(F)(F)F)cc1)c1ccccc1	0.281	1.55 (inactive)	-0.489 (inactive)	0.348 (inactive)	1.03 (inactive)	1.84 (inactive)	-0.763 (inactive)	-0.197 (inactive)	-0.683	-0.206	0.25 (inactive)	-0.0998	-1.5	-0.64 (inactive)	-0.0215 (inactive)	-0.157 (inactive)
CCOC(=O)C[C@H]1[C@H](OC(=O)Cc2ccc3c(c2)OCO3)[C@@H](NC(=O)C2CCCCC2)c2cc(OCCCO)ccc2N1C(=O)c1ccccc1	-0.215	0.149 (inactive)	0.327 (inactive)	0.108 (inactive)	0.407 (inactive)	0.0834 (inactive)	1.39 (inactive)	1.37 (inactive)	0.3	-0.173	-0.137 (inactive)	0.514	-0.201	-3.57 (inactive)	-0.296 (inactive)	-0.176 (inactive)
Cc1ccc(S[C@]2(C(=O)NCC(F)(F)F)CC(=O)N(Cc3cc(C(F)(F)F)cc(C(F)(F)F)c3)[C@@H]2c2ccc(CO)cc2I)cc1	1.02	-3.16 (inactive)	-1.99 (inactive)	-0.845 (inactive)	-0.522 (inactive)	-0.974 (inactive)	-0.301 (inactive)	-0.0582 (inactive)	-2.03	-0.325	1.46 (inactive)	0.981	-0.609	-2.68 (inactive)	0.427 (inactive)	0.684 (inactive)
CCCN1C(=O)[C@]2(Cc3ccccc31)N=C(c1ccc(OCCCO)cc1)O[C@@H]2c1ccccc1	-0.222	-1.72 (inactive)	-1.31 (inactive)	1.16 (inactive)	0.0279 (inactive)	1.4 (inactive)	1.15 (inactive)	-0.413 (inactive)	-0.804	0.0605	-0.0074 (inactive)	0.763	-2.32	-6.66 (inactive)	0.0183 (inactive)	0.825 (inactive)
CN(C)C(=O)[C@]1(CCC(=O)OC(C)(C)C)N=C(c2ccc(OCCCO)cc2)O[C@@H]1c1ccccc1CN=[N+]=[N-]	1.52	-0.756 (inactive)	0.136 (inactive)	-0.369 (inactive)	-0.36 (inactive)	-0.0274 (inactive)	0.0547 (inactive)	-0.0727 (inactive)	0.471	-0.0501	0.0464 (inactive)	0.649	-2.39	-4.57 (inactive)	-0.165 (inactive)	0.152 (inactive)
COc1ccc([Si](C)(C)[C@@H]2[C@@H](CC(=O)N3CCC[C@H]3CO)O[C@]3(C(=O)N(Cc4cccc(N5C(=O)COc6ccccc65)c4)c4ccccc43)[C@H]2C)cc1	-1.58	0.107 (inactive)	-3.43 (inactive)	-1.54 (inactive)	0.425 (inactive)	0.0195 (inactive)	0.719 (inactive)	0.374 (inactive)	-5.39	-0.102	0.527 (inactive)	0.608	-0.317	-2.42 (inactive)	-0.167 (inactive)	-0.614 (inactive)
C=CCC(OC(C)=O)[C@@H]1[C@@H](N(Cc2cccc3ccccc23)C(=O)Cc2ccc(OC)cc2)c2cc(OCCCO)ccc2N1C(=O)c1ccc(-c2ccccc2)cc1 (some centres undefined)	-0.433	0.376 (inactive)	0.551 (inactive)	-0.547 (inactive)	-0.121 (inactive)	-0.352 (inactive)	0.144 (inactive)	-0.165 (inactive)	0.0598	-0.224	0.377 (inactive)	0.309	-2.3	-1.94 (inactive)	0.577 (inactive)	-0.13 (inactive)
CC(CO)N1C(=O)[C@@H]2[C@H]3C(=O)OCC=C[C@H]3OC23C=CCN(Cn2nnc4ccccc42)C(=O)[C@@H]13 (some centres undefined)	-0.628	0.0199 (inactive)	-0.124 (inactive)	0.29 (inactive)	-0.0558 (inactive)	-1.27 (inactive)	-0.11 (inactive)	-0.331 (inactive)	-0.35	-0.334	-0.0787 (inactive)	-1.27	0.212	-3.47 (inactive)	0.612 (inactive)	0.424 (inactive)
